Compound activity (PubChem)
JMJD2A Tudor inh – blocks the human JMJD2A Tudor domain. AID 504339. hit rate 4.4% among 390,000. AlphaScreen JMJD2A-Tudor / H3K4me3 peptide binding. Potency, µM (top dose mostly 114 µM), without a hit: at the highest dose activity change, negative = inhibition, actives largely listed as inhibitors; note: % is set by controls: 0 for no effect and ±100 for the full control effect; nearly all actives have a fitted effect of over 50% in size
PLK1 PBD inh – PLK1 (human) polo-box domain binding inhibition; P53350; Plk1 PBD binding of FITC phosphopeptide, fluorescence polarization; Potency, µM, for inactives: max response, negative = inhibition, usual class: inhibitors; hit rate 2.8% among 360,000; note: series mostly up to about 57 µM; % is set by controls: 0 for no effect and ±100 for the full control effect; nearly all actives have a fitted effect of over 65% in size
HP1b binding inh – HP1-beta chromodomain-methylated histone interaction inhibition; AlphaScreen HP1-beta / biotin-H3K9me3 peptide binding; Potency, µM (doses to about 114 µM), for inactives: at the top dose activity change, negative = inhibition, usual class: inhibitors; hit rate 0.56% among 390,000; AID 540317; note: nearly all actives have a fitted effect of over 70% in size
Target sequence (P83916 whole entry, looked up): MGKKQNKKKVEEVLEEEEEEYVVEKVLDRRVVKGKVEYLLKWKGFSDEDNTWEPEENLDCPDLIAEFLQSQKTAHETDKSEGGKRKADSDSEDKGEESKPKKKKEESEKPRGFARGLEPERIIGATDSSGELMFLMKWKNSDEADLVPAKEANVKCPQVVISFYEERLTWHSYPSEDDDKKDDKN
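HP1-beta protein (50 nM final) preincubated 30 min at room temperature with biotinylated H3(1-18)K9me3 peptide (50 nM) in PBS pH 7.4, 0.01% Tween-20, then compound added for 30 min. AlphaScreen streptavidin donor/nickel chelate acceptor beads (10 ug/mL final), 30 min dark, luminescence read.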
ALOX12 inh – inhibitors of human 12S-lipoxygenase ALOX12; P18054; purified 12hLO, xylenol orange hydroperoxide absorbance; Potency, µM (titrated, usually from 108 µM), for the others: at the top dose activity change, negative = inhibition, hits mostly inhibitors; hit rate 1.1% among 580,000; AID 1671190; note: % is set by controls: 0 for no effect and ±100 for the full control effect
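Purified human 12hLO at 150 nM in 25 mM Hepes, 0.01% Triton X-100, pH 7.0, preincubated 15 min at room temperature with compound. Reaction started with 40 uM arachidonic acid, 30 min at room temperature. Hydroperoxide measured by Fe-xylenol orange, 573/405 nm absorbance ratio.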
BAZ2B block – BAZ2B (human) inhibition; Potency, µM (highest dose often 114 µM), without a hit: at the highest dose activity change, negative = inhibition, usual class: inhibitors; AlphaScreen BAZ2B-H3K14Ac peptide displacement; Q9UIF8; hit rate 4.4% among 360,000; AID 504333; note: % is set by controls: 0 for no effect and ±100 for the full control effect; nearly all actives have a fitted effect of over 60% in size
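Multi-concentration screen (max 110 uM) measuring displacement of acetylated histone H3 peptide from BAZ2B by AlphaScreen, using 50 nM protein, 50 nM peptide and 10 ug/mL streptavidin donor plus Ni-chelate acceptor beads.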
G9a block – blocks human histone lysine methyltransferase G9a | G9a H3K9 monomethylation, AlphaScreen, 2 h | hit rate 8.8% among 350,000 | Potency, µM (titrated, usually from 102 µM), without a hit: at the highest dose activity, negative = inhibition, usual class: inhibitors | Q96KQ7 | AID 504332; note: % is set by controls: 0 for no effect and ±100 for the full control effect; nearly all actives have a fitted effect of over 75% in size
Target sequence (Q96KQ7 913-1193 limits assumed): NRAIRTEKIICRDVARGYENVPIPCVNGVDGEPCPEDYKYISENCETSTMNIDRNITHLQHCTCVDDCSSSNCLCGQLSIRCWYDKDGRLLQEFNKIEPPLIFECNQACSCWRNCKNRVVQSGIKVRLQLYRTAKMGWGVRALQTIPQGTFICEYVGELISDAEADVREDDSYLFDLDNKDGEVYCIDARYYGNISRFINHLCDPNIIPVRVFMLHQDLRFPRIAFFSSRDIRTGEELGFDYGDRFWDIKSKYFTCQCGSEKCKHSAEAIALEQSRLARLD
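Compounds were preincubated with 20 nM G9a for 15 min, after which biotinylated H3K9 peptide (500 nM) and SAM (20 uM) started a 2 h room-temperature reaction. Monomethylated product was quantified by antibody-based AlphaScreen chemiluminescence.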
Numbers without * were called inactive; i = inactive; ? = inconclusive; · = no result shown; ! = a repeat was not active; [ ] = remark or other dose. An excerpt weighted towards active compounds, which were near 9% of everything screened. Calls come from the whole dose curve; as a rule, active = well fitted curve in the direction sought with a large enough effect; inconclusive = small, poorly fitted or top-dose-only effect, or another doubt; inactive = no such curve, though single readings can be large; an effect the other way counts as inactive or inconclusive. Potency is the fitted concentration of half-maximal effect.

SMILES	JMJD2A Tudor inh	PLK1 PBD inh	HP1b binding inh	ALOX12 inh	BAZ2B block	G9a block
CCCCNC(=O)c1ccc2nc[nH]c2c1	·	·	·	-37.2%	·	·
COc1ccc(OCCSCc2nnc(NC(=O)Nc3ccc(Cl)cc3)s2)cc1	-3.2%	-11.2%	15.4%	-2.0%	2.6%	-10.3%[59 µM]
Cc1ccc(SCCOCCN2CC(C)OC(C)C2)cc1 (centres undefined)	-9.2%	3.9%	20.2%	-6.2%	9.5%	?
COc1ccc(Br)cc1/C(C)=N/NC1=NCCN1	-26.2%	-8.2%	8.1%	0.0%	-0.5%	?
Cc1cccn(Cc2c(F)cccc2Cl)c1=O	5.4%	0.1%	33.9%	12.8%	-1.5%	·
CCOC(=O)C(C)N1C(=O)S/C(=C/c2cc(C)n(-c3ccncc3)c2C)C1=O (centres undefined)	?	0.5%	-8.2%	-12.1%	?	50.1µM*
O=C(NCc1ccc(Cl)cc1)c1ccc(Br)o1	-23.2%	-6.7%	22.3%	-11.9%	11.4%	17.8µM*!
CN1c2cccc3cccc(c23)N(C)C1c1cccs1	-25.0%	-1.8%	?	?	?	15.8µM*
CCOc1ccccc1C(=O)NCC(=O)N1CCC(C)CC1	-2.1%	-6.1%	19.3%	163.0%	·	·
COc1ccccc1N1CCN(C(=O)c2ccc3noc(-c4ccccc4)c3c2)CC1	·	-4.3%	·	3.3%	·	·
COc1cccc(NC(=O)CN(C)C(=O)c2ccccc2OCc2c(C)noc2C)c1	-7.8%	2.1%	8.9%	7.9%	10.1%	7.94µM*
O=Cc1c(NCCN2CCOCC2)c2ccccc2[nH]c1=O	-8.2%	-4.9%	23.5%	?	14.9%	·
O=C(Cc1cccc2ccccc12)Nc1ccccc1Br	-9.3%	-2.0%	36.4%	-23.7%	6.7%	23.3%
Cn1nccc1C(=O)N1CCN(Cc2ccc(=O)n(CC3CC3)c2)CC1	·	·	·	61.3%	·	·
O=C(CN1CCN(Cc2ccccc2)CC1)N/N=C/C=C/c1ccco1	-22.6%	-1.7%	3.6%	2.7%	2.8%	?
O=C(O)CCC(=O)Nc1sc2c(c1C(=O)Nc1cccc3ccccc13)CCCCC2	?	-29.5%	-5.1%	?	?	22.4µM*
O=C1c2ccccc2C(=O)N1c1nc(-c2cccs2)cs1	-33.8%	-24.6%	20.9%	10.5%	-10.9%	-12.8%[59 µM]
CCCOc1ccccc1C(=O)N(Cc1ccco1)C1CCS(=O)(=O)C1 (centres undefined)	-23.3%[11.4 µM]	29.9µM*	-8.5%	0.0%	1.5%	11.3%[59 µM]
N=C1/C(=C\c2ccc(-c3cccc(Cl)c3)o2)C(=O)N=C2SC=C(c3ccccc3)N12	?	-20.8%	?	35.5µM*	?	44.7µM*
COc1cccc(C2c3[nH]c4ccccc4c3CCN2Cc2cccn2-c2ncccn2)c1 (centres undefined)	?	1.6%	?	-14.9%	?	39.8µM*
CCOC(=O)[C@H]1[C@H]2COc3ccc(Cl)cc3[C@@H]2N2C(=O)CNC(=O)[C@@]12C	-9.7%	-8.9%	32.0%	-27.6%	11.9%	-5.2%[0.501 µM]
Cc1ccsc1CN1CCc2[nH]nc(C(=O)N3CCOCC3)c2C1	·	·	·	31.5%	·	·
CN(CCC1CCOCC1)C(=O)CC1C(=O)NCCN1Cc1c(F)cccc1Cl (centres undefined)	-9.0%	-17.9%	29.0%	?	-18.7%	39.8µM*
C[C@@H]1CCC2[C@](C)(CO)[C@@H](O)CC[C@]2(C)[C@@]12CCC(CO)(CCO)O2 (some centres undefined)	-5.7%	26.7µM*	20.7%	24.5%	-2.5%	9.8%
Cc1cccc(/C=N/NC(=O)c2ccccc2)c1	·	·	·	-0.7%	·	·
SMILES	JMJD2A Tudor inh	PLK1 PBD inh	HP1b binding inh	ALOX12 inh	BAZ2B block	G9a block
COc1ccccc1NC(=O)C(Cc1ccc(Cl)cc1)c1nn[nH]n1 (centres undefined)	1.5%	-8.5%	60.4%	0.0%	7.7%	-4.1%[12.7 µM]
CCN(CC)c1ccc(C(=O)OCC(=O)NC2CCCCC2C)cc1 (centres undefined)	50.1µM*	29.9µM*	1.0%	-11.4%	6.9%	-10.9%
Cc1nc(-c2ccccn2)nc(SCC(=O)N2CCOCC2)c1Cl	-14.7%	23.8µM*	1.9%	-15.4%	4.9%	20µM*
O=c1nc(/C=C/c2ccc(O)c(O)c2)oc2ccccc12	-28.6%	-4.0%	-6.3%	·	?	39.8µM*
O=c1cc(-c2ccccc2)[nH]n1-c1nc2ccccc2[nH]1	56.2µM*	-7.9%	19.6%	?	28.2µM*	-52.8%
CC1CCCCN1C(=O)COC(=O)c1cc([N+](=O)[O-])ccc1N (centres undefined)	-7.9%	-1.5%	3.5%	?	-26.3%	39.8µM*
O=C(CCN1C(=O)C2C3CC(C(Br)C3Br)C2C1=O)OCC(=O)c1ccccc1 (centres undefined)	79.4µM*	26.7µM*	-3.7%	-11.8%	5.5%	9.7%[59 µM]
O=C(Cc1ccc([N+](=O)[O-])cc1)NCc1cccnc1	-3.2%	-12.8%	48.2%	-6.3%	-2.6%	26.2%
CCN(CC)CCCNC(CC(=O)Nc1cccc([N+](=O)[O-])c1)C(=O)O (centres undefined)	?	-12.5%	22.2%	-22.7%	-12.8%	?
CC(C)(C)c1cccc(Oc2nn[nH]n2)c1	-16.0%	-9.0%	30.7%	-13.5%	-2.7%	79.4µM*
O=C1C=C(N2CCN(c3ccccn3)CC2)C(=O)c2c(O)ccc(O)c21	31.6µM*	-17.0%	?	-22.6%	·	·
O=C(SCc1c(O)c2ccccc2oc1=O)c1ccccc1	·	13.4µM*	·	28.2µM*	·	·
O=C(O)c1ccc(Cl)c(S(=O)(=O)Nc2ccccc2Cc2ccccc2)c1	-11.4%	-1.9%	15.3%	?	1.9%	79.4µM*
CCN1C(=O)/C(=C/N2CCc3ccccc3C2)SC1=S	-25.5%	-0.5%	15.3%	0.0%	15.2%	·
CC(C)c1ccc2c(c1)C(c1ccc(N3CCOCC3)cc1)=NNC(c1cccs1)=N2	?	3.0%	-16.7%	0.0%	?	44.7µM*
O=C(COC(=O)c1ccccc1C(=O)c1ccc(Cl)cc1)NCc1ccccc1	-5.9%	0.2%	35.2%	-19.5%	1.5%	12.1%[59 µM]
CC(=O)N(C)c1ccc(NS(=O)(=O)Cc2ccccc2)cc1	-0.8%	-17.6%	11.0%	-3.4%	5.8%	56.2µM*
Cn1cc(/C=N/Nc2ccccc2)c2ccccc21	50.1µM*	-9.9%	?	?	39.8µM*	12.6µM*
Cc1cc(C)nc(NC(=O)c2ccc(Br)s2)n1	-18.7%	6.2%	39.7%	3.5%	-24.4%	?
